Hits are enriched below; roughly 18% of the tested compounds scored in any of these assays.
Gal4-VP16 FLuc: VP16 counterscreen qHTS for inhibitors of ROR gamma transcriptional activity; Drosophila S2 Gal4-VP16 UAS-luciferase, luminescence, 20 h; Potency, µM (top dose mostly 53.6 µM), for the others: at the highest dose activity, negative = inhibition, most hits filed as inhibitors; 310,000 compounds, 3.5% hits; AID 2546, 2010;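 also: Gal4-VP16 expression switched on by copper sulfate through the metallothionein promoter; potency is read from the fitted curve at half-maximal effect; nearly all actives have a fitted effect of over 50% in size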
RORgamma inh: qHTS for inhibitors of ROR gamma transcriptional activity. Drosophila S2 Gal4-RORgamma UAS-luciferase reporter, 20 h. Potency, µM (doses to about 53.6 µM), inactives show at the top dose activity change, negative = inhibition, actives largely listed as inhibitors. 310,000 compounds, 5.4% hits. AID 2551, 2010; also: potency is read from the fitted curve at half-maximal effect; nearly all actives have a fitted effect of over 60% in size
Target sequence (P51450 whole entry, looked up, the tested form may be a part): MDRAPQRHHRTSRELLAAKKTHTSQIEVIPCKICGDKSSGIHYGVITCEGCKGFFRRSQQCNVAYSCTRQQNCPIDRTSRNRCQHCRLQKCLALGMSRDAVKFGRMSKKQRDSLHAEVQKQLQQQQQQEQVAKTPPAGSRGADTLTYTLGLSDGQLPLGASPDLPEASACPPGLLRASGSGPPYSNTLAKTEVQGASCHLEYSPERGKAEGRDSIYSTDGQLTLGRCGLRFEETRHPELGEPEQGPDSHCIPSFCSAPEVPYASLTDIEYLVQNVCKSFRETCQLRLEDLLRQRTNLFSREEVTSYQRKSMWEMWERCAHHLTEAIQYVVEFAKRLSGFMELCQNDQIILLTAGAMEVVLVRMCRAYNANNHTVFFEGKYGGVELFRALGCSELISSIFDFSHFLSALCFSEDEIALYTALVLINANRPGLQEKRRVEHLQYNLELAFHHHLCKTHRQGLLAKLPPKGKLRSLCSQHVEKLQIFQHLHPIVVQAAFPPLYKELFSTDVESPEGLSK
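Drosophila S2 cells stably expressing Gal4-DBD/mouse RORγ fusion under metallothionein promoter plus UAS-luciferase; compound 1 h, then 700 uM CuSO4 induction for 20 h at ambient temperature; inhibition read as reduced luminescence.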
LDHA block: qHTS assay for inhibitors of human lactate dehydrogenase; purified LDHA, NADH/diaphorase-resazurin fluorescence; stronger effect = lower value; 480,000 compounds, 0.15% hits; L-lactate dehydrogenase A chain (Homo sapiens), P00338; activity change, % (values are at about 110 or 230 µM); in the data active = activity change below about -30%; inconclusive = mostly about -25% to -30%;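 also: plate controls were DMSO wells for no effect and wells without enzyme for full effect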
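LDH5 2 nM; NADH 0.06 mM, pyruvate 0.2 mM; 200 mM Tris pH 7.4, EDTA, Tween-20; 5 min RT. Detection: diaphorase 0.133 mg/mL + resazurin 37 µM, fluorescence ex540/em590 at 0 and 20 min; normalized to enzyme-free and DMSO wells.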
DT40 TDP1 no CPT: qHTS for Inhibitors of human tyrosyl-DNA phosphodiesterase 1 (TDP1): qHTS in cells in absence of CPT. DT40 Tdp1-/- hTDP1 cells, no CPT, ATP luminescence, 48 h. Potency, µM (titrated, usually from 46.2 µM), for the others: at the highest dose activity change, negative = growth inhibition, most hits filed as inhibitors. 420,000 compounds, 15% hits; also: potency is read from the fitted curve at half-maximal effect; nearly all actives have a fitted effect of over 55% in size
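Cells were dispensed at 400 per well, compounds added by pin tool, plates incubated ≥48 hr at 37 °C, then CellTiter-Glo added for 30 min at room temperature before luminescence reading. Line: DT40 Tdp1-/- complemented with hTDP1; camptothecin omitted.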
IL1B secr inh: qHTS for Inhibitors of Inflammasome Signaling: IL-1-beta AlphaLISA Primary Screen; activity change, % at 57.5 µM; THP-1 LPS/ATP IL-1B secretion, AlphaLISA, 16 h; stronger effect = lower value; 360,000 compounds, 4.7% hits; AID 743279, 2014; in the data active = activity change below about -50%; inconclusive = mostly about -30% to -49%
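THP-1 cells pretreated 1 hr with compounds (up to 57.5 uM final), then stimulated with LPS (250 ng/mL final) plus ATP (1.25 mM final); secreted IL-1B measured by AlphaLISA after 16 hr, decreased signal indicating inhibition.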
DT40 TDP1 CPT: qHTS for Inhibitors of human tyrosyl-DNA phosphodiesterase 1 (TDP1): qHTS in cells in presence of CPT | chicken DT40 Tdp1-/-;hTDP1 cells + 20 nM CPT, ATP luminescence, 48 h | 420,000 compounds, 12% hits | Potency, µM (series often up to 46.2 µM), without a hit: at the highest dose activity change, negative = growth inhibition, hits mostly inhibitors; also: potency is read from the fitted curve at half-maximal effect; nearly all actives have a fitted effect of over 55% in size
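Chicken DT40 Tdp1-/- cells stably complemented with human TDP1 were seeded at 400 cells/well in medium containing 20 nM camptothecin, exposed to pin-transferred compounds, and grown at 37 °C for at least 48 hr. Viability was read as ATP luminescence.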
Numbers without * were called inactive; ! = a repeat was not active; [ ] = dose if it differs, or a comment. Unless noted, calls follow the shape of the dose curve; as a rule, active = well fitted curve in the direction sought with a large enough effect; inconclusive = small, poorly fitted or top-dose-only effect, or another doubt; inactive = no such curve, though single readings can be large; an effect the other way counts as inactive or inconclusive. Unless noted, % is scaled to controls: 0 for no effect and ±100 for the full control effect.

COc1ccc(/C=C2/C(=O)NC(=S)N(C3CC3)C2=O)cc1CN1C(=O)c2ccccc2C1=O was read as Gal4-VP16 FLuc -3.3%, RORgamma inh 0.1%, LDHA block -35.7*, DT40 TDP1 no CPT 23.1µM*, IL1B secr inh 18.4 and DT40 TDP1 CPT 16.4µM*.
O=C1NC(=O)[C@]2(Cc3ccccc3N3CCN(c4ccccc4)CC32)C(=O)N1Cc1ccccc1 (stereo partly specified) was read as Gal4-VP16 FLuc 3.7%, RORgamma inh 22.3%, LDHA block 2.4, DT40 TDP1 no CPT 23.1µM*, IL1B secr inh -23.1 and DT40 TDP1 CPT 20.6µM*.
C=C1Nc2ccccc2C(=O)N1c1ccccc1C was read as Gal4-VP16 FLuc 3.5% and RORgamma inh 7.7%.
For COc1cc(C2Nc3c(C)cc(C)cc3-c3cc(C)nn32)cc(OC)c1O (stereo unspecified) the results were LDHA block 6.0, DT40 TDP1 no CPT 4.11µM* and DT40 TDP1 CPT 5.8µM*.
For CCc1ccc(NC(=S)NC2CC3CCC(C2)N3Cc2ccco2)cc1 (stereo unspecified) the results were Gal4-VP16 FLuc -2.9%, RORgamma inh inconclusive, LDHA block -6.2, DT40 TDP1 no CPT 23.1µM*, IL1B secr inh -4.2 and DT40 TDP1 CPT 18.4µM*.
For Cc1ccc2[nH]c(C)c(C(O)CN3CCCCC3)c2c1 (stereo unspecified) the results were LDHA block 0.7.
Cc1ccc(NC(=O)c2cn(CCC#N)nc2-c2ccc3c(c2)OCCO3)c([N+](=O)[O-])c1 was read as Gal4-VP16 FLuc 4.8%, RORgamma inh 8.6%, LDHA block -8.2, DT40 TDP1 no CPT 6.51µM*, IL1B secr inh -12.2 and DT40 TDP1 CPT inconclusive.
Screening CCOc1cc(CNCCc2c[nH]c3ccccc23)cc(Cl)c1OCC returned Gal4-VP16 FLuc inconclusive, RORgamma inh -38.3%, LDHA block 0.9, DT40 TDP1 no CPT 18.4µM*, IL1B secr inh -96.6* and DT40 TDP1 CPT 16.4µM*.
`COc1ccc(NC(=O)N2CCCC3(CCN(C(=O)Oc4ccccc4)CC3)C2)cc1` gave Gal4-VP16 FLuc 1.2%, RORgamma inh -21.1%, DT40 TDP1 no CPT -13.2% and DT40 TDP1 CPT -4.7%.
`CC/C(=N\Nc1ccccc1)c1c(O)n(C)c(=O)n(C)c1=O` gave Gal4-VP16 FLuc -8.3%, RORgamma inh inconclusive, LDHA block -4.7, DT40 TDP1 no CPT inconclusive, IL1B secr inh 48.8 and DT40 TDP1 CPT inconclusive.
`O=P(O)(O)CN1CCNCCN(CP(=O)(O)O)CCNCC1` gave LDHA block -4.2, DT40 TDP1 no CPT 6.51µM*, IL1B secr inh -14.7 and DT40 TDP1 CPT 6.51µM*.
Screening C=CCN1C(=O)/C(=C/c2ccc(N3CCOCC3)o2)C(=O)NC1=S returned Gal4-VP16 FLuc inconclusive, RORgamma inh -4.6%, LDHA block 0.0, DT40 TDP1 no CPT -22.9%, IL1B secr inh 14.9 and DT40 TDP1 CPT -10.0%.
`CC(C)C#N` gave Gal4-VP16 FLuc 3.6% and RORgamma inh 2.6%.
Screening CCc1nn(CC(=O)N2CCN(Cc3ccc4c(c3)OCO4)CC2)c(=O)c2cc3occc3n12 returned Gal4-VP16 FLuc -3.9%, RORgamma inh -18.3%, LDHA block -1.4, DT40 TDP1 no CPT inconclusive, IL1B secr inh -19.4 and DT40 TDP1 CPT inconclusive.
COc1ccc(S(=O)(=O)N2CCN(C(=O)c3ccc(COc4ccccc4)o3)CC2)cc1 was read as LDHA block 0.8, DT40 TDP1 no CPT inconclusive, IL1B secr inh -14.3 and DT40 TDP1 CPT inconclusive.
Screening CCCCCC1CC(CC(=O)NC(=S)Nc2ccc([N+](=O)[O-])cc2)C(=O)O1 (stereo unspecified) returned Gal4-VP16 FLuc inconclusive, RORgamma inh 70.8µM*, LDHA block -8.1, DT40 TDP1 no CPT -16.1%, IL1B secr inh 17.6 and DT40 TDP1 CPT -29.8%.
Screening CCCCC(C#N)(Cn1cncn1)c1ccc(Cl)cc1 (stereo unspecified) returned Gal4-VP16 FLuc -0.2% and RORgamma inh 31.2%.
O=C(Nc1ccccc1)N1CC[C@@]2(CCCNC2)C1 was read as Gal4-VP16 FLuc 6.0%, RORgamma inh -33.5%, DT40 TDP1 no CPT 4.4% and DT40 TDP1 CPT -14.0%.
Screening O=C(NCCc1ccccc1)c1ccc2nccnc2c1 returned Gal4-VP16 FLuc 3.3%, RORgamma inh -14.7%, LDHA block 0.4, DT40 TDP1 no CPT -22.6%, IL1B secr inh 8.2 and DT40 TDP1 CPT inconclusive.
For COCCCNC(=O)c1c(NC(=O)c2ccccc2)n(Cc2ccccc2)c2nc3ccccc3nc12 the results were LDHA block 7.7, DT40 TDP1 no CPT -3.7%, IL1B secr inh -2.7 and DT40 TDP1 CPT inconclusive.
For C[C@@H]1OC=C2[C@@H](O)[C@H]3O[C@H]3C(=O)[C@@]23[C@H]1[C@H]1C2=C([C@@H](O)[C@H]4O[C@@H]4C2=O)[C@@H]3O[C@@H]1C the results were Gal4-VP16 FLuc 27.9%[10 µM] and RORgamma inh -43.7%[10 µM].
For Cc1ccc(C)c(NP(=O)(Oc2ccccc2)Oc2ccccc2)c1 the results were Gal4-VP16 FLuc -0.7%, RORgamma inh -14.2%, LDHA block 3.3, DT40 TDP1 no CPT 16.4µM*, IL1B secr inh inconclusive and DT40 TDP1 CPT inconclusive.
Screening COc1ccccc1C(=O)Nc1ccc2nc(SCC(=O)N3CCCc4ccccc43)sc2c1 returned LDHA block 3.8, DT40 TDP1 no CPT 2.91µM* and DT40 TDP1 CPT 5.17µM*.
NCCc1ccccc1 was read as LDHA block -1.6, DT40 TDP1 no CPT -4.8%, IL1B secr inh 16.1 and DT40 TDP1 CPT -13.1%.
CCOC(=O)c1ccc(NC(=O)Nc2cc3c(cc2N2CCCCC2)n(CC)c(=O)n3CC)cc1 was read as LDHA block 8.9, DT40 TDP1 no CPT 10.3µM* and DT40 TDP1 CPT 11.6µM*.
CC(N)Cc1ccc2c(c1)OCO2 (stereo unspecified) was read as DT40 TDP1 no CPT -10.2% and DT40 TDP1 CPT -12.6%.
For COc1cccc(C(=O)C2CCCN(Cc3ccc(F)cc3)C2)c1 (stereo unspecified) the results were Gal4-VP16 FLuc 1.7%, RORgamma inh -34.9%, LDHA block -2.6, DT40 TDP1 no CPT -26.8%, IL1B secr inh -0.5 and DT40 TDP1 CPT 7.9%.
CCC(=NC(C)c1ccccc1)c1c(O)n(C)c(=O)n(C)c1=O (stereo unspecified) was read as Gal4-VP16 FLuc 12.6µM*, RORgamma inh inconclusive, LDHA block -14.2, DT40 TDP1 no CPT 7.31µM*, IL1B secr inh -25.9 and DT40 TDP1 CPT 20.6µM*.
For CC(=O)NC(Cc1ccc(N(CCCl)CCCl)cc1)C(=O)NC(CC(C)C)C(=O)O (stereo unspecified) the results were Gal4-VP16 FLuc -6.9%, RORgamma inh -14.9%, LDHA block 8.6, DT40 TDP1 no CPT 14.6µM*, IL1B secr inh 0.0 and DT40 TDP1 CPT inconclusive.
Screening CCOP(=O)(OCC)c1nc(-c2cccc3ccccc23)oc1N1CCCCC1 returned Gal4-VP16 FLuc -22.7%, RORgamma inh -22.1%, LDHA block 1.4, DT40 TDP1 no CPT inconclusive, IL1B secr inh inconclusive and DT40 TDP1 CPT 20.6µM*.

Source: PubChem
